The source of these data is ChEMBL document CHEMBL4513141, “CO-ADD screening of NIH (USA) - Clinical Collection” (2021).

SMILES strings stand for the structures. Measured potencies and affinities stand elsewhere.

In the test the test system is Klebsiella pneumoniae. The following applies: Concentration 20 uM; ASSAY_TEST Inhibition of Bacterial Growth; detection method Absorption (OD600); MEDIA CAMHB; plate type 384well; NBS; CORNING #3640; time 18 hr.
On to `COc1ccc(/C=C/C(=O)Nc2ccccc2C(=O)O)cc1OC`, for which the Inhibition worked out at 8.22%.
For `CC(=O)NS(=O)(=O)c1ccc(N)cc1` [SULFACETAMIDE], the Inhibition came to 11.67%.
The figure for `CCc1nn(CCCN2CCN(c3cccc(Cl)c3)CC2)c(=O)n1CCOc1ccccc1.Cl` [NEFAZODONE HYDROCHLORIDE] is 1.06%; for `COc1cc2nc(N3CCN(C(=O)C4COc5ccccc5O4)CC3)nc(N)c2cc1OC` (centres undefined) [DOXAZOSIN] it is 13.22%.
The figure for `CC(=O)O[C@]1(C(C)=O)CC[C@H]2[C@@H]3C=C(C)C4=CC(=O)CC[C@]4(C)[C@H]3CC[C@@]21C` [MEGESTROL ACETATE] is 7.28%; for `COc1cc([C@@H]2c3cc4c(cc3[C@@H](O[C@@H]3O[C@@H]5CO[C@@H](C)O[C@H]5[C@H](O)[C@H]3O)[C@H]3COC(=O)[C@H]23)OCO4)cc(OC)c1O` [ETOPOSIDE] it is 4.81%.
As for `Cl.Clc1ccccc1CN1CCc2sccc2C1` [TICLOPIDINE HYDROCHLORIDE], the Inhibition is given as -0.77%.
The figure for `CC(C)[N+](C)(CCOC(=O)C1c2ccccc2Oc2ccccc21)C(C)C.[Br-]` [PROPANTHELINE BROMIDE] is 18.08%; for `CC1=C(/C=C/C(C)=C/C=C/C(C)=C/C(=O)O)C(C)(C)CCC1` [TRETINOIN] it is 14.57%; for `Nc1ccn([C@@H]2CS[C@H](CO)O2)c(=O)n1` [LAMIVUDINE] it is 20.65%.
Next, `CCN1CC(CCN2CCOCC2)C(c2ccccc2)(c2ccccc2)C1=O.Cl` (centres undefined): 1.35%; `O=C1N=C([O-])NC1(c1ccccc1)c1ccccc1.[Na+]` [PHENYTOIN SODIUM]: 7.94%; `CNC(=C[N+](=O)[O-])NCCSCc1csc(CN(C)C)n1` [NIZATIDINE]: 14.45%.
On to `Cl.Nc1nc2ccc(OC(F)(F)F)cc2s1`, for which the Inhibition amounted to 11.2%.
Take `CC(C)NCC(O)COc1ccc(CCOCC2CC2)cc1.Cl` (centres undefined) [BETAXOLOL HYDROCHLORIDE]: the Inhibition is recorded as 15.59%.
Next, `CCc1cccc2c3c([nH]c12)C(CC)(CC(=O)O)OCC3` (centres undefined) [ETODOLAC]: 6.96%; `Nc1ccc(S(=O)(=O)c2ccc(N)cc2)cc1` [DAPSONE]: 5.01%; `O=C(O)COCCN1CCN([C@H](c2ccccc2)c2ccc(Cl)cc2)CC1` [LEVOCETIRIZINE]: 20.22%.
With `Cc1ncc([N+](=O)[O-])n1CC(C)O` (centres undefined) [SECNIDAZOLE], the Inhibition was determined as 8.29%.
The figure for `Cn1cnc([N+](=O)[O-])c1Sc1ncnc2[nH]cnc12` [AZATHIOPRINE] is 13.95%; for `Nc1nc(O)c2ncn(CCC(CO)CO)c2n1` [PENCICLOVIR] it is 17.55%; for `OCCN1CCN(CCCN2c3ccccc3Sc3ccc(Cl)cc32)CC1` [PERPHENAZINE] it is 14.78%.
As to `CN(C)CCCN1c2ccccc2CCc2ccc(Cl)cc21.Cl` [CLOMIPRAMINE HYDROCHLORIDE], the Inhibition is reported as 18.4%.
The figure for `O=C(O)c1cccnc1` [NIACIN] is 4.99%; for `C[C@]12C=CC(=O)C=C1CC[C@@H]1[C@@H]2[C@@H](O)C[C@@]2(C)[C@H]1CC[C@]2(O)C(=O)COC(=O)CCC(=O)[O-].[Na+]` [PREDNISOLONE SODIUM SUCCINATE] it is 6.54%.
Next, `CNCC(O)c1ccc(O)c(O)c1` (centres undefined) [RACEPINEPHRINE]: 12.35%.
Consider `COCCCC/C(=N\OCCN)c1ccc(C(F)(F)F)cc1.O=C(O)/C=C\C(=O)O` [FLUVOXAMINE MALEATE], for which the Inhibition worked out at 6.46%.
Regarding `Cl.OC(CCN1CCCC1)(c1ccccc1)C1CCCCC1` (centres undefined) [PROCYCLIDINE HYDROCHLORIDE], the Inhibition worked out at 8.43%.
The figure for `Cc1cccc(CCN2CCC(C(=O)c3ccc(NS(C)(=O)=O)cc3)CC2)n1.Cl.Cl` is 0.58%.
The figure for `CC(=O)OCC(=O)[C@@]1(O)CC[C@H]2[C@@H]3CCC4=CC(=O)CC[C@]4(C)[C@H]3C(=O)C[C@@]21C` [CORTISONE ACETATE] is 12.5%.
In the case of `COc1ccc2cc(CCC(C)=O)ccc2c1` [NABUMETONE], the Inhibition worked out at 8.45%.
Next, `COc1ccccc1N1CCN(CC(O)COc2cccc3ccccc23)CC1` (centres undefined) [NAFTOPIDIL]: -0.32%; `CCCN1CCCC[C@H]1C(=O)Nc1c(C)cccc1C.Cl` [ROPIVACAINE HYDROCHLORIDE]: 12.03%; `NNC(=O)c1ccncc1` [ISONIAZID]: 6.54%.

The term Inhibition denotes the drop in the measured response relative to a control, in per cent.
